According to PubChem BioAssay (NCI):
This is part of a sample that, as a whole, favours compounds with a hit. Of some 79,000 tested, about 15% had one in any assay. Unmarked numbers belong to inactive results. The source made the active and inactive calls. No stated cut-off is given here; in the data, active means growth inhibition above about 70%; inactive means the rest.

What was measured:
[1] = NCI Yeast Anticancer Drug Screen. Data for the rad50 strain (AID 155);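 further: 0% = growth of vehicle-only cultures of the same strain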; conditions: S. cerevisiae rad50 strain growth inhibition, hits give high values
Outline: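 Readout: growth inhibition relative to vehicle-treated cultures. Compound exposure was carried out in a genetically defined yeast strain deficient in DNA damage repair.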

[2] = NCI Yeast Anticancer Drug Screen. Data for the mec2-1 strain (AID 157); conditions: S. cerevisiae mec2-1 strain, hits give high values
Outline: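 Compounds were applied to mec2-1 yeast cells. Their growth was then compared with that of vehicle-treated cultures to give growth inhibition.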

[3] = NCI Yeast Anticancer Drug Screen. Data for the sgs1 mgt1 strain (AID 161);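 further: 0% = growth of cultures given vehicle only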; conditions: S. cerevisiae sgs1 mgt1 strain, hits give high values
Outline: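 Growth of a repair-deficient yeast mutant was monitored after compound treatment and expressed as inhibition relative to vehicle-treated cultures.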

[4] = NCI Yeast Anticancer Drug Screen. Data for the cln2 rad14 strain (AID 165);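 further: 0% = growth equal to vehicle treated cultures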; conditions: S. cerevisiae cln2 rad14 strain, hits give high values
Outline: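 Strain: cln2 rad14 yeast, altered in cell cycle control and DNA damage repair. Read-out: growth inhibition vs vehicle.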

[5] = NCI Yeast Anticancer Drug Screen. Data for the bub3 strain (AID 167); conditions: S. cerevisiae bub3 mutant strain, hits give high values
Outline: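 Readout: yeast growth inhibition, expressed relative to vehicle-only wells. The test organism is a mutant strain from a panel with lesions in DNA repair or checkpoint genes.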

[6] = NCI Yeast Anticancer Drug Screen. Data for the mlh1 rad18 strain (AID 175); conditions: S. cerevisiae mlh1 rad18 strain growth inhibition, hits give high values
Outline: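 A repair-deficient yeast strain is exposed to test compound, and growth is scored relative to vehicle-treated controls.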

[7] = at 5.0 µM (retest, dose inferred, filed as 0.5)
[8] = at 50.0 µM (retest, dose inferred, filed as 5.0)

Compound | growth inhibition [1, 7] | growth inhibition [1, 8] | growth inhibition ([1]; at 50.0 µM) | growth inhibition [2, 7] | growth inhibition [2, 8] | growth inhibition ([2]; at 50.0 µM) | growth inhibition [3, 7] | growth inhibition [3, 8] | growth inhibition ([3]; at 50.0 µM) | growth inhibition [4, 7] | growth inhibition [4, 8] | growth inhibition ([4]; at 50.0 µM) | growth inhibition [5, 7] | growth inhibition [5, 8] | growth inhibition ([5]; at 50.0 µM) | growth inhibition [6, 7] | growth inhibition [6, 8] | growth inhibition ([6]; at 50.0 µM)
C[CH2][Sn]1([CH2]C)[O]S(=O)(=O)[O]1 | 15% | 77% (active) | 70.2% (active) | 12% | 95% (active) | 76.5% (active) | 12% | 93% (active) | 25.4% | 22% | 56% | 60.2% | 13% | 92% (active) | 45.1% | 12% | 88% (active) | 53.9%
CC(C)[S-].CC(C)[S-].[Pt+2].c1ccc([PH+](c2ccccc2)c2ccccc2)cc1.c1ccc([PH+](c2ccccc2)c2ccccc2)cc1 | 4% | 96% (active) | 88.2% (active) | 5% | 97% (active) | 90.3% (active) | 2% | 98% (active) | 86.2% (active) | -2% | 96% (active) | 55.9% | 7% | 97% (active) | 67.3% | 4% | 97% (active) | 95.7% (active)
COCC(C#N)NC1CC(OC2CC(O)(C(=O)CO)Cc3c(O)c4c(c(O)c32)C(=O)c2c(OC)cccc2C4=O)OC(C)C1O (configuration not stated) | 63% | 97% (active) | 91.3% (active) | 29% | 98% (active) | 89% (active) | 52% | 98% (active) | 90.2% (active) | 39% | 96% (active) | 88.7% (active) | 43% | 98% (active) | 92.1% (active) | 44% | 97% (active) | 89.8% (active)
Oc1c(Cl)c(Cl)c(O)c(Cl)c1Cl | 65% | 97% (active) | 99.2% (active) | 35% | 99% (active) | 99.3% (active) | 37% | 99% (active) | 99.1% (active) | -2% | 80% (active) | 95.7% (active) | 64% | 97% (active) | 99.1% (active) | 47% | 98% (active) | 98.8% (active)
CC(=O)c1ccccc1O.CO.CO.[Cl][Ta][Cl] | 1% | 1% | -13% | 15% | -7% | -5.75% | -14% | 0% | -9.65% | -7% | -6% | 33.9% | -1% | -5% | 3.45% | -6% | 1% | -10.2%
S=P(OC1CC2CCC1C2)(c1ccccc1)c1ccccc1 (configuration not stated) | 83% (active) | 98% (active) | -15.2% | 90% (active) | 99% (active) | 4.1% | 86% (active) | 97% (active) | -0.75% | 87% (active) | 98% (active) | 30.4% | 88% (active) | 97% (active) | -10.6% | 91% (active) | 99% (active) | 1.2%
COCCOCCOC(=O)CBr | -2% | 96% (active) | 86.1% (active) | -7% | 96% (active) | 82.5% (active) | 1% | 97% (active) | 88.7% (active) | 1% | 68% | 40.7% | -3% | 94% (active) | 77.8% (active) | -3% | 97% (active) | 92.2% (active)
CC(=O)[O][Hg][c]1ccc(N)[c]([Hg][O]C(C)=O)c1 | 99% (active) | 98% (active) | 99.5% (active) | 99% (active) | 99% (active) | 99.5% (active) | 99% (active) | 99% (active) | 99.5% (active) | 99% (active) | 98% (active) | 98.7% (active) | 99% (active) | 99% (active) | 99.2% (active) | 99% (active) | 99% (active) | 99.1% (active)
COc1c(Cl)[c]([Hg][O]C(C)=O)c(NCC(C)=O)c(OC)[c]1[Hg][O]C(C)=O | 80% (active) | 94% (active) | 87.3% (active) | 99% (active) | 94% (active) | 90.5% (active) | 99% (active) | 95% (active) | 90.8% (active) | 35% | 95% (active) | 89.4% (active) | 99% (active) | 94% (active) | 89.4% (active) | 95% (active) | 94% (active) | 86.4% (active)
O=C1c2ccccc2C[CH]1[Hg][Cl] (configuration not stated) | 99% (active) | 99% (active) | 99.2% (active) | 100% (active) | 100% (active) | 99.5% (active) | 100% (active) | 99% (active) | 99.3% (active) | 99% (active) | 99% (active) | 96.2% (active) | 99% (active) | 99% (active) | 98.7% (active) | 99% (active) | 99% (active) | 99.3% (active)
O=C(N/N=C/c1cc(Br)cc(Br)c1[O-])c1ccccc1O.O=C(N/N=C/c1cc(Br)cc(Br)c1[O-])c1ccccc1O.[Co+2] | 93% (active) | 97% (active) | 94.6% (active) | 95% (active) | 96% (active) | 95.7% (active) | 91% (active) | 98% (active) | 94.8% (active) | 82% (active) | 97% (active) | 92.5% (active) | 90% (active) | 97% (active) | 95.5% (active) | 95% (active) | 96% (active) | 96% (active)
O=C(N/N=C/c1cc(Br)cc(Br)c1[O-])c1ccccc1O.O=C(N/N=C/c1cc(Br)cc(Br)c1[O-])c1ccccc1O.[Mn+2] | 96% (active) | 94% (active) | 97.6% (active) | 98% (active) | 96% (active) | 95.7% (active) | 98% (active) | 93% (active) | 93.2% (active) | 93% (active) | 90% (active) | 97.3% (active) | 96% (active) | 94% (active) | 96% (active) | 96% (active) | 94% (active) | 98% (active)
O=C(O)C(F)(F)C(F)(F)C(=O)O | 8% | -3% | 0.35% | 3% | 0% | -1.4% | -5% | -2% | 4.8% | 6% | 1% | -16.1% | 5% | 26% | -3.15% | 5% | -2% | 5.25%
COc1cc(C2c3cc4c(cc3OC(N3CCOCC3)C2C)OCO4)cc(OC)c1OC (configuration not stated) | 18% | 22% | -12.6% | 21% | 31% | -2.55% | -17% | -10% | -1.05% | 4% | 0% | 4.2% | 0% | -11% | 13.3% | 22% | 28% | 0.7%
COc1cc([N+](=O)[O-])c2ncccc2c1[N+](=O)[O-] | -1% | 23% | 85% (active) | -5% | 13% | 52.4% | -2% | 26% | 74.5% (active) | -5% | -9% | 53.6% | -11% | 12% | 39.4% | 13% | 45% | 93.6% (active)
O=[N+]([O-])/C=C\c1ccccc1 | 65% | 99% (active) | 92.8% (active) | 17% | 99% (active) | 95.2% (active) | 20% | 99% (active) | 91.8% (active) | 14% | 99% (active) | 82.7% (active) | 39% | 99% (active) | 97% (active) | 26% | 99% (active) | 79% (active)
CC(=O)OC1CC[C@@]2(C)C(=CC[C@@H]3[C@@H]2CC[C@]2(C)C(OC(C)=O)[C@H](n4ccnc4)C[C@@H]32)C1 (some centres not stated) | 22% | 84% (active) | 71.8% (active) | 8% | 52% | 62.8% | 14% | 78% (active) | 75.2% (active) | 9% | 58% | 69.9% | -43% | 74% (active) | 77% (active) | 17% | 56% | 91.2% (active)
C[C@]12CC[C@H](OC3OC(CO)C(O)C(O)C3O)C[C@H]1CC[C@@H]1[C@@H]2CC[C@]2(C)[C@@H](C3=CCOC3=O)CC[C@]12O (some centres not stated) | 7% | 4% | -11.2% | 6% | -2% | -6.9% | -17% | -2% | 6.4% | -11% | -35% | 13.1% | -22% | 7% | -38.5% | 6% | 21% | 49.6%
Cc1ccc(N=P(c2ccccc2)(c2ccccc2)c2ccccc2)cc1.[Br][Hg][Br] | 99% (active) | 99% (active) | 98.8% (active) | 100% (active) | 100% (active) | 97.6% (active) | 99% (active) | 99% (active) | 98% (active) | 99% (active) | 99% (active) | 98.3% (active) | 98% (active) | 99% (active) | 98.8% (active) | 99% (active) | 99% (active) | 97.1% (active)
